High-throughput results from PubChem BioAssay.
In the library only some 11% were active in any assay of this set; here they are far more common.
Pf growth 48h = P. falciparum growth inhibition at 48 hours (one generation). AID 504832. actives 5.9% (n = 310,000). Potency, µM (doses to about 28.7 µM), usual class: inhibitors. P. falciparum luciferase growth in erythrocytes, 48 h
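Growth was read as firefly luciferase luminescence after a 48 h, 37 C, 5% CO2 exposure of compounds to reporter-bearing P. falciparum cultures (0.1% parasitemia, 2% hematocrit final) in Albumax-supplemented RPMI 1640.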
AMA1-RON2 inh = inhibitors of Plasmodium falciparum AMA1-RON2 interaction; Potency, µM (doses to about 58.2 µM), most hits filed as inhibitors; actives 0.2% (n = 360,000); AlphaScreen AMA1-biotinylated RON2 peptide binding; also: nearly all actives have a fitted effect of over 45% in size
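AMA1 (3D7) with his tag at 25 nM final met compounds first, then biotinylated RON2 peptide at 25 nM; detection used donor plus acceptor beads, 10 µg/mL apiece, read by AlphaScreen after 30 min at room temperature.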
Pf growth 96h = P. falciparum growth inhibition at 96 hour, primary screen for plastid delayed-death inhibitors; actives 6.9% (n = 320,000); P. falciparum luciferase reporter growth, 96 h; Potency, µM (series often up to 28.7 µM), hits mostly inhibitors; AID 504834
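Cell-based qHTS: luciferase-tagged P. falciparum in erythrocytes (2% hematocrit, 0.05% parasitemia final) incubated with compounds for 96 hours, 37 C, 5% CO2; luciferase detection reagent then added and luminescence measured.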
NS1 inh = blocks influenza NS1 protein function | actives 0.4% (n = 270,000) | AID 2326 | Potency, µM (series often up to 46.1 µM); calls by dose curve; also: actives are rising curves; nearly all actives have a fitted effect of over 50% in size
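OD600 was taken as the measure of yeast growth restored by compound in an NS1-expressing S. cerevisiae strain. Cells had been washed out of glucose medium and diluted 1:100 into galactose -URA medium, pH 6.0.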
Sm TGR inh = blocks Schistosoma mansoni thioredoxin glutathione reductase; Potency, µM (top dose mostly 114 µM), hits mostly inhibitors; AID 485364; actives 3% (n = 360,000); purified TGR, DTNB reduction, TNB absorbance 405 nm; also: nearly all actives have a fitted effect of over 60% in size
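TGR 20 nM + NADPH 100 uM (dispensed conc.), cpd preinc 15 min RT; start with NADPH (500 uM addition) then DTNB (15 mM addition). Kinetic TNB absorbance, 405 nm filter. Four-parameter Hill fit across titration.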
A number is an active result; . = inactive; ? = inconclusive; / = not tested or not shown; [ ] = remark or other dose. Unless noted, calls follow the shape of the dose curve; as a rule, active = well fitted curve in the direction sought with a large enough effect; inconclusive = small, poorly fitted or top-dose-only effect, or another doubt; inactive = no such curve, though single readings can be large; an effect the other way counts as inactive or inconclusive.

SMILES	Pf growth 48h	AMA1-RON2 inh	Pf growth 96h	NS1 inh	Sm TGR inh
CCc1ccc(NC(=O)[C@H](Cc2ccccc2)N2Cc3ccccc3C2=O)cc1	/	/	/	/	.
Cc1ccc(NC(=O)c2nnn(CC(=O)Nc3ccc4c(c3)OCO4)c2N)cc1C	.	.	.	.	.
CC(=O)NCc1ccc(C(=O)CSc2nnc(-c3ccncc3)n2Cc2ccccc2)o1	.	.	.	.	35µM
COc1ccc2c(C)nc(Nc3nc(C)c(C)c(=O)[nH]3)nc2c1	.	.	?	.	.
CCc1cc2c(=O)n(Cc3ccccc3)c(SC3CCOC3=O)nc2s1 (stereo not given)	.	.	.	/	.
O=C(Nc1cccc2ccccc12)N1CCCN(c2c(Cl)cncc2Cl)CC1	?	.	5.9µM	.	.
Cc1ncc(CO)c(/C=N/NC(=S)Nc2ccc(F)cc2)c1O	.	.[11.6 µM]	13µM	.	.
CCc1cc(=O)oc2cc(OCC(=O)N3CCc4ccccc43)ccc12	.	/	.	.	.
CCCOC(=O)/C(=C\c1ccc([N+](=O)[O-])o1)NC(=O)c1ccccc1	?	.	0.41µM	.	.
CCOC(=O)c1c(NC(=O)CSc2cn(CCNC(=O)c3ccc(OC)cc3)c3ccccc23)sc2c1CCC2	/	/	/	/	.
Cc1ccccc1CNC(=O)C1CCCN(c2cnccn2)C1 (stereo not given)	.	.	.	.	.
CC(C)OP(C)(=O)CN1CCN(CP(C)(=O)OC(C)C)CC1 (stereo not given)	.	.	0.522µM	.	.
Cc1cccc(OCc2nc(C#N)c(N3CC(C)CC(C)C3)o2)c1 (stereo not given)	/	?	13.1µM	.	.
O=C(O)CCNc1ccc(NCCC(=O)O)c2c1C(=O)c1ccccc1C2=O	?	16µM	?	.	.
COc1ccc(CCNC(=O)C2CCN(S(=O)(=O)c3ccc4c(c3)oc(=O)n4C)CC2)cc1OC	.	.	?	.	.
CC(C)(C)OCC1CO1 (stereo not given)	.	.	?	/	.
COc1cccc(-c2nc(SCC(=O)N3CCc4ccccc43)c3c(=O)n(C)c(=O)n(C)c3n2)c1	/	/	/	/	.
COc1ccc(NC(C)=O)cc1S(=O)(=O)N1CCN(C(=O)c2ccccc2F)CC1	2.1µM	.	?	.	.
CN1CCc2cccc3c2C1Cc1ccc(O)c(O)c1-3 (stereo not given)	?	?	10.4µM	?	/
CC1=Nc2cc(C(=O)NCCN3CCOCC3)ccc2Sc2c(C)ccc(C)c21	?	.	11.7µM	.	.
Cc1ccccc1SCC(=O)OCC(=O)Nc1sccc1C(N)=O	.	.[11.6 µM]	.	.	.
CCCCCn1c(SCC(=O)OCC)nc2cc(C(=O)N3CCC(C(N)=O)CC3)ccc2c1=O	.	.	.	.	.
COc1cc2c(cc1O)CC[n+]1cc3c(OC)c(OC)ccc3cc1-2	0.41µM	.	0.12µM	.	.
O=C(Nc1cc(S(=O)(=O)N2CCOCC2)ccc1N1CCOCC1)c1cccc(S(=O)(=O)N2CCCCC2)c1	?	.	?	.	.
O=[N+]([O-])c1ccc(O)c(C=Nc2ccc3c(c2)OCO3)c1	.	.	.	.	.
SMILES	Pf growth 48h	AMA1-RON2 inh	Pf growth 96h	NS1 inh	Sm TGR inh
Cc1cc(C)n(-c2ccccc2[N+](=O)[O-])n1	.	.	.	.	.
O=[N+]([O-])c1cc(C(F)(F)F)cc([N+](=O)[O-])c1N1CCN(S(=O)(=O)c2ccccc2)CC1	?	.	14.7µM	.	.
COc1ccc2nc(NC(=O)/C=C/c3ccc4c(c3)OCO4)sc2c1	.	/	1.9µM	.	.
Cc1c(C(=O)Nc2cc(S(=O)(=O)N3CCOCC3)ccc2N2CCOCC2)oc2ccccc12	10.4µM	.	?	/	.
CN(C)S(=O)(=O)c1ccc2c(c1)C(=NNC(N)=O)c1cc(S(=O)(=O)N(C)C)ccc1-2	.	.	.	.	.
Cc1cccc(C)c1-n1ncc(C(=O)NC2CCCC2)c1C1CCN(C(=O)OC(C)(C)C)CC1	/	/	/	/	.
Cc1cc(O)cc2c1C(=O)/C(=C/c1ccco1)O2	.	.	.	.	32µM
CC(C)Oc1ccc(C(=O)Nc2cc(S(=O)(=O)N3CCOCC3)ccc2N2CCOCC2)cc1	13.1µM	.	?	/	.
CNC[C@H](CC1CCCCC1)NC[C@H](Cc1ccccc1)NCCC12CC3CC(CC(C3)C1)C2	?	.	2.1µM	.	.
COc1ccccc1C(O)P(=O)(OC1CCCCC1)OC1CCCCC1 (stereo not given)	?	.	.	.	.
CCOC(=O)C1CCCN(S(=O)(=O)c2ccc3c4c(cccc24)C(=O)N3CC)C1 (stereo not given)	10.4µM	.	?	/	.
CCn1nc(C)c(/C=N/NC(=O)c2ccc3c(c2)c(C)c(C)n3Cc2ccccc2)c1C	/	.	12µM	.	.
CCN(CC)S(=O)(=O)c1cccc(NC(=O)CN2C(=O)NC3(CCC(C)CC3)C2=O)c1 (stereo not given)	?	.	.	/	.
O=C(COC(=O)c1nc(Cl)ccc1Cl)Nc1ccc2[nH]c(=O)[nH]c2c1	.	.	.	/	.
O=C(Cn1c2[n+](c3ccc(C(F)(F)F)cc31)CCCCC2)c1ccc2c(c1)OCCO2	?	.	?	.	.
O=C(Nc1cccc2ccccc12)N1CCN(c2ccc(F)cc2)CC1	.	.	1.5µM	.	.
COc1ccc(S(=O)(=O)N2CCCN(CC(=O)C(C)(C)C)CC2)cc1	?	.	?	.	10µM
COc1ccc(C(=O)c2cn(CC(=O)Nc3ccc4c(c3)OCCO4)c3ccc(OC)cc3c2=O)cc1	/	/	/	/	.
C=CCn1c(SCC(=O)NC23CC4CC(CC(C4)C2)C3)nc2cc(C(=O)O)ccc2c1=O	2.9µM	.	4.7µM	/	.
Cc1ccc(S(=O)(=O)NC(C)(C)CSc2nnc(Nc3ccccc3)s2)cc1	/	.	11.7µM	.	.
Cc1ccc2c(c1)N(C)/C(=C/c1cccc[n+]1C)S2	.[0.00184 µM]	.	0.465µM	.	.
O=C(C1=C[C@@H](c2ccc3c(c2)OCO3)C[C@@H](OCc2ccc(CO)cc2)O1)N1CCOCC1	.	.	?	.	.
CC(C)Oc1ccc(S(=O)(=O)N2CCOCC2)cc1NC(=O)c1cc([N+](=O)[O-])ccc1N1CCOCC1	13.1µM	.	11.7µM	/	.
C=CCn1c(SCC(=O)Nc2ccccc2F)nc2ccccc2c1=O	.	.	.	.	79µM
O=C1c2cccc(NCCNCCO)c2C(=O)c2cccc(NCCNCCO)c21	/	45µM	/	/	/
COC(=O)COc1ccc2c(c1)O/C(=C\c1ccco1)C2=O	.	.	.	.	18µM
CSc1cccc(Nc2nc3c(S(=O)(=O)c4ccccc4)nnn3c3ccc(Cl)cc23)c1	/	/	/	/	.
